ROMK mod: modulators of human ROMK potassium channel; B-score at 10 µM; 130,000 tested, 2% active; P48048; Tet-inducible ROMK, thallium flux fluorescence; actives lie on both sides;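 active means signal ratio slope over the read window, or its plate-corrected B-score, at least 3 SD from the plate mean, either direction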;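 further: B-score of the F/F0 ratio slope over 7 to 12 s after thallium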
Target sequence (P48048 whole entry, looked up): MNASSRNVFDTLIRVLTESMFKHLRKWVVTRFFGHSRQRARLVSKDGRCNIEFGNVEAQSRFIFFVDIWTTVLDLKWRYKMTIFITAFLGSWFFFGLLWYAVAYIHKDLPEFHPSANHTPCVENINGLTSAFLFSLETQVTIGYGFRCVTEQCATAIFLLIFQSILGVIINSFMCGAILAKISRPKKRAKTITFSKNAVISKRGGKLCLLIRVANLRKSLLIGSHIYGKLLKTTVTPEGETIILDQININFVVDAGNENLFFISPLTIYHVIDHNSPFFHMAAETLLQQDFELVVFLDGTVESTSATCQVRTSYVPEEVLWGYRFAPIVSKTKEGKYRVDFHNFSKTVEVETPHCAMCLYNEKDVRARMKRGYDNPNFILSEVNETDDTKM
Measles CPE: protection of cells from measles virus; Measles virus-infected cells, CPE protection, absorbance; protection (pct of control), % at 4 µM; 140,000 tested, 1.5% active; in the data active means protection mostly above about 24%, no sharp cut-off; inactive means mostly below about 26%
HSV augment: HSV replication enhancement | HSV replication augmentation in cells, fold increase | maximum fold increase | 220,000 tested, 0.005% active; in the data active means maximum fold increase above about 1.5; tested in PC3 cells
KCC2 mod: modulates chloride dependent transport by human KCC2. B-score of Tl+ flux slope (higher = more flux/activation; lower = inhibition) at 10 µM. AID 1456. 190,000 tested, 2.2% active. KCC2 cells, thallium flux FluoZin-2 fluorescence;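 active means thallium flux slope and its plate-corrected score both differing from the plate sample mean at a set confidence after two filtering rounds, in either direction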;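 further: slope of fluorescence scaled to starting intensity during 10 to 20 s after thallium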
Arbovirus anti: blocks arbovirus infection; inhibition, % at 10 µM; arbovirus infection cell-based antiviral screen; 200,000 tested, 0.37% active; AID 1251; in the data active means inhibition above about 30%
Starred values were filed as active, the others as inactive. This is a sample that favours compounds with a hit; in the whole collection about 4% have one here.

How did CCN(C(=O)CN1CCN(S(=O)(=O)c2cc(Cl)ccc2Cl)CC1)c1c(N)n(Cc2ccccc2)c(=O)[nH]c1=O do in these assays?
ROMK mod: -1.4; Measles CPE: 30*; HSV augment: inactive; KCC2 mod: 0.41; Arbovirus anti: 3

What do the screens show for `Cc1cc(C)n(-c2nc(NCCCN(C)C)c3c4c(sc3n2)CCCC4)n1`?
ROMK mod: -2.8; HSV augment: inactive; KCC2 mod: 1.5

Results for COc1ccc(N(C)C(=O)c2oc(=O)c3ccccc3c2-c2ccc(C)cc2)c(OC)c1 ?
ROMK mod: -0.75; HSV augment: inactive; KCC2 mod: -0.65

Results for CCOc1ccc(CNc2ccc3c(c2)nc(C)n3C)cc1 ?
Measles CPE: 10; HSV augment: inactive; KCC2 mod: -0.27; Arbovirus anti: 44*

How did CC1(C)CC(=O)C=C(c2cccnc2)C1 do in these assays?
HSV augment: inactive

How did O=C1NC(=NCc2ccccc2)S/C1=C\c1ccccc1 do in these assays?
Measles CPE: 7; HSV augment: inactive; KCC2 mod: -1.2; Arbovirus anti: -1

Results for CC(C)n1cc(/C(N)=N/O)c(=O)n(Cc2ccccc2)c1=O ?
HSV augment: inactive; KCC2 mod: 0.028

How did O=C1CN=CN=CN1c1ccc(Cl)cc1Cl do in these assays?
Measles CPE: 45*; KCC2 mod: 0.96; Arbovirus anti: -3

How did CCCn1c(=O)c2ccccc2n2c(SCC(=O)N3CCc4ccccc4C3)nnc12 do in these assays?
Measles CPE: 26; HSV augment: inactive; KCC2 mod: -4.1*; Arbovirus anti: 1

How did CCOC(=O)/C(C#N)=C/C=C1/C=CC=CN1C do in these assays?
HSV augment: inactive; KCC2 mod: -0.89

How did Cc1cc(-c2ccc(Cl)s2)n[nH]1 do in these assays?
Measles CPE: 11; KCC2 mod: -0.6; Arbovirus anti: -1

How did Cc1ccc(Cn2c(SCC(=O)N3CC(=O)Nc4ccccc43)nc3ccccc3c2=O)cc1 do in these assays?
ROMK mod: -0.2; Measles CPE: 4; HSV augment: inactive; KCC2 mod: 3.4; Arbovirus anti: -7

How did COC(=O)c1c(NC(=O)c2ccc(C)c(S(=O)(=O)Nc3ccccc3C)c2)sc2c1CCCC2 do in these assays?
Measles CPE: 11; HSV augment: inactive; Arbovirus anti: -27

Results for O=S(=O)(/C=C/c1ccccc1)N1CCN(Cc2ccccc2)CC1 ?
ROMK mod: -0.67; HSV augment: inactive; KCC2 mod: -0.48; Arbovirus anti: 2

What do the screens show for `N#C/C(=C\c1cc2ccccc2nc1N1CCCCC1)C(N)=O`?
ROMK mod: -1.7; Measles CPE: 18; HSV augment: inactive; KCC2 mod: -0.92; Arbovirus anti: 35*

Results for Cc1cc(C)nc(NS(=O)(=O)c2ccc(N/C=C/C(=O)c3ccc(Cl)c(Cl)c3)cc2)n1 ?
Measles CPE: 44*; HSV augment: inactive; KCC2 mod: 1.1; Arbovirus anti: -17

How did Cc1c(N2C(=O)/C(=C3\C(=O)N(CC(=O)O)c4ccccc43)SC2=S)c(=O)n(-c2ccccc2)n1C do in these assays?
HSV augment: inactive; KCC2 mod: -0.044

How did CCCS(=O)(=O)N1CCN(Cc2c[nH]c3ccccc23)CC1 do in these assays?
ROMK mod: 0.38; HSV augment: inactive; KCC2 mod: -0.75; Arbovirus anti: 19

How did Cc1cccc(OCCSc2nc3c([nH]2)c(=N)ncn3Cc2ccccc2)c1 do in these assays?
Measles CPE: 9; HSV augment: inactive; KCC2 mod: -0.027; Arbovirus anti: 11

Results for Cc1cc(S(=O)(=O)NCC(C)C)ccc1OCC(=O)NCc1ccco1 ?
HSV augment: inactive; KCC2 mod: 0.4; Arbovirus anti: 3

How did CCN(CC)c1ccc2cc(C(C)=O)c(=O)oc2c1 do in these assays?
Measles CPE: 43*; HSV augment: inconclusive; KCC2 mod: inactive; Arbovirus anti: -3

How did CC1(c2ccccc2)CC(C)(C)N2C(=O)/C(=C3\SC(=S)NC3=O)c3cccc1c32 (centres undefined) do in these assays?
Measles CPE: 23; HSV augment: inactive; KCC2 mod: 20*; Arbovirus anti: 11

How did COc1ccc(C2NC(=O)NC(c3ccccc3)=C2c2nc3ccccc3s2)cc1 (centres undefined) do in these assays?
ROMK mod: 0.47; Measles CPE: 28*; HSV augment: inactive; KCC2 mod: -0.093; Arbovirus anti: -15

Results for O=C(c1cncc(Br)c1)N1CCCc2ccccc21 ?
ROMK mod: 0.087; Measles CPE: 11; HSV augment: inactive; KCC2 mod: -0.68; Arbovirus anti: -2

How did O=C/C(=C\Nc1ccc(Cl)cn1)c1nc2cc(Cl)ccc2o1 do in these assays?
ROMK mod: 0.8; Measles CPE: 14; HSV augment: inactive; KCC2 mod: -1.1; Arbovirus anti: 30*

Results for CC(C(=O)Nc1ccncc1)(c1ccccc1)c1ccccc1 ?
ROMK mod: -0.77; HSV augment: inactive; KCC2 mod: -1.5; Arbovirus anti: -7

Results for CC(C)=NOc1nc(N2CCOCC2)nc(N2CCOCC2)n1 ?
HSV augment: inactive; KCC2 mod: 0.45

Results for COc1ccc(OC)c(-c2oc3ccccc3c(=O)c2O)c1 ?
Measles CPE: 7; HSV augment: inactive; KCC2 mod: 6.8*; Arbovirus anti: -3

How did CCN1CCN(CCNC(=O)c2cn(Cc3ccccc3F)nn2)CC1 do in these assays?
Measles CPE: 41*; HSV augment: inactive; KCC2 mod: 0.23; Arbovirus anti: -1

What do the screens show for `OCCNc1nc(Nc2ccccc2)nc2ccccc12`?
ROMK mod: -2.9; Measles CPE: 19; HSV augment: inactive; KCC2 mod: -0.57; Arbovirus anti: 34*

How did COc1ccc(CN2C(=O)c3ccccc3C2C(=O)NCc2cccnc2)c(OC)c1 (centres undefined) do in these assays?
ROMK mod: 0.0017; Measles CPE: 33*; HSV augment: inactive; Arbovirus anti: 5

Results for CC1CC(=O)c2c(cc3c(-c4c(O)cc(O)c5c(O)c6c(cc45)OC(C)CC6=O)c(O)cc(O)c3c2O)O1 (centres undefined) ?
HSV augment: inactive; KCC2 mod: -6.1*; Arbovirus anti: 5

How did O=C(c1ccc(S(=O)(=O)N2CCCC2)cc1)N1CCCc2ccccc21 do in these assays?
ROMK mod: 0.51; Measles CPE: 36*; HSV augment: inactive; KCC2 mod: -0.97; Arbovirus anti: 2

How did CCCCOC(=O)c1ccc(NC(=S)NC(=O)c2c(Cl)cnn2C)cc1 do in these assays?
Measles CPE: 3; HSV augment: inactive; KCC2 mod: 28*; Arbovirus anti: -7

How did O=C(COc1ccccc1Br)NCc1ccccn1 do in these assays?
ROMK mod: -0.19; Measles CPE: 63*; HSV augment: inactive; Arbovirus anti: 1

Results for CC(C)(C)c1ccc(C(=O)NC(=S)NNC(=O)c2cccs2)cc1 ?
ROMK mod: 9.1*; Measles CPE: 1; HSV augment: inactive; KCC2 mod: 57*; Arbovirus anti: -36

What do the screens show for `COCCCNC(=O)c1c(N)n(-c2cccc(S(N)(=O)=O)c2)c2nc3ccccc3nc12`?
Measles CPE: 42*; HSV augment: inactive; KCC2 mod: -0.35; Arbovirus anti: -4
